# Results published in PubChem BioAssay (NCI).
# Compounds without any hit were thinned out: in the full panel of roughly 83,000, 20% have a hit.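 Testing used 96-well plates and a 48-hour single-concentration exposure. Example: -40 means 40% of the starting cells died.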 A number with no mark means an inactive call. The source made the active and inactive calls. The calls were made as follows: active = growth percent below 10; inactive = the rest.
# Test system: SN12C renal
# Assay: NCI-60 one-dose screen, 48 h (100 = growth as untreated, 0 = no growth, -100 = all killed)
# Settings: 10 µM unless noted
row,SMILES,growth
1,COc1ccc(/C=C/c2nc(Nc3ccc(S(=O)(=O)Nc4cc(C)on4)cc3)c3ccccc3n2)cc1,82.3%
2,NS(=O)(=O)c1ccc(CCN2C(=O)c3cc(Cl)c(Cl)cc3C2=O)cc1,107%
3,C/C=C(\C)C(=O)NC1=CC[C@@]2(C)C(=CCC3C2CC[C@@]2(C)C3CC[C@@H]2C(C)N(C)C)C1=O (stereo partly specified),60.6%
4,O=c1c2c(c(=O)n1O)c1c3ccc[nH]c3nc1c1nc3[nH]cccc3c12,80.5%
5,Cc1ccc(C(=O)/C(=C\c2ccc([N+](=O)[O-])cc2)S(=O)Cc2ccc(F)cc2)cc1 (stereo unspecified),-52.1% (active)
6,O=C(Nc1ncc(Cc2cc(Cl)ccc2Cl)s1)c1cccs1,65.4%
7,O=C(C[n+]1cccc2ccccc21)c1ccc(O)c(O)c1,72.4%
8,OCc1cnccc1NCCCCOc1ccc(Oc2ccccc2)cc1,70.7%
9,Oc1cccc(CCc2ccc(Oc3cc(CCc4cccc(O)c4)cc(O)c3O)cc2)c1,67.9%
10,CC/C(=C\c1ccc(OC)cc1)C(=O)c1ccc(OC)cc1,91.8%
11,CN1C(N2CCN(S(=O)(=O)c3ccccc3)CC2)=NS(=O)(=O)c2ccccc21,90.7%
12,O=C1Nc2ccc(F)cc2/C1=C\c1c(-c2ccccc2)nc2ccccn12,80.4%
13,O=C(Cn1c(C(=O)c2ccccc2)nc2ccccc21)c1ccc(F)cc1,77.9%
14,COc1ccc(C(=O)c2nc3ccccc3n2CC(=O)c2ccc(Cl)cc2)cc1,45.5%
15,CC(=O)[C@@H]1CC[C@]2(C(N)=O)CC[C@]3(C)[C@H](CC[C@@H]4[C@@]5(C)CCCNC(C)(C)[C@@H]5CC[C@]43C)[C@@H]12,86.5%
16,Oc1c(Cl)cc(Cl)c(Cl)c1CNCCNCc1c(O)c(Cl)cc(Cl)c1Cl,36.2%
17,O=C1Nc2cc(Cl)ccc2/C1=C\c1c(-c2ccc(F)cc2)nc2ccccn12,19.1%
18,O=C(NO)c1ccc(-n2nc(-c3ccccc3)c3ccccc32)cc1,32.9%
19,O=C(CNCCN1CCOCC1)N1c2cccc3cccc(c23)N(C(=O)CNCCN2CCOCC2)C1c1cn(-c2ccccc2)nc1-c1cccc([N+](=O)[O-])c1,79.4%

row,SMILES,growth
1,O=C1c2cccc3c(-c4ccc5c(c4)ncn5C4CCCCC4)ccc(c23)C(=O)N1CCO,93.8%
2,CC(=O)Oc1ccc(/C=N/NC(N)=S)nc1,73.6%
3,NC(=S)N1N=C(c2ccccc2)CC1c1cn(-c2ccccc2)nc1-c1ccc(OCc2ccccc2)cc1 (stereo unspecified),93.2%
4,Cc1ccc(-c2nc3ccccn3c2/C=C2/C(=O)Nc3cc(Cl)ccc32)cc1,77.5%
5,Clc1ccc(-c2ccc(CNCC3CCNCC3)o2)c(-c2ccccc2)c1,-75.6% (active)
6,CC(=O)[C@H]1CCC/C=C/[C@@H]2C[C@H](O)C[C@H]2[C@H](O)/C=C/C(=O)O1,9.7% (active)
7,CCOC(=O)c1cc(C(=O)c2ccc(Br)cc2)n2ccc(/C=C/c3cc[n+](CC(=O)c4ccc(OC)cc4)cc3)cc12,78%
8,COc1ccc(/C=C/c2nc(Nc3ccc(S(=O)(=O)Nc4nc(C)cc(C)n4)cc3)c3ccccc3n2)cc1,76.8%
9,Cc1ccc(C(=O)/C(=C/c2ccc([N+](=O)[O-])cc2)SCc2ccc(Cl)cc2)cc1,70.3%
10,O=C1c2c(c3c4cccc(F)c4[nH]c3c3ccc4ccccc4c23)C(=O)N1O,41.5%
11,COc1ccc(C(=O)C2C(C#N)C(C#N)C3C=Cc4ccccc4N32)cc1 (stereo unspecified),32.7%
12,CCOC(=O)CC1CSC(N/N=C/c2ccc(-n3cccn3)cc2)=N1 (stereo unspecified),100%
13,CC(C)N1C(=O)/C(=C2\SC(=S)N(C(C)C)C2=O)SC1=S,93.1%
14,CC(C)(C)[Si](C)(C)OC1[C@@H](O[Si](C)(C)C(C)(C)C)[C@@H](CNC(=O)NC(=O)CCl)O[C@H]1n1cnc2c(NC(=O)Nc3ccccc3)ncnc21 (stereo partly specified),-50.3% (active)
15,COc1ccc(-c2nc3sccn3c2/C=C/C(=O)c2ccc3c(c2)OCO3)cc1,86.1%
16,O=C1c2ccccc2C(=O)c2c([N+](=O)[O-])ccc(Cl)c21,97.5%
17,COc1ccc(/C=C/c2nc(Nc3cccc(NC(C)=O)c3)c3ccccc3n2)cc1,89.1%
18,Cc1ccc(-n2nc3c(c(C#N)c2=O)CC(c2ccccc2[N+](=O)[O-])C([N+](=O)[O-])=C3O)cc1 (stereo unspecified),91.8%
19,COc1cc(OC)cc(C(=O)C[n+]2cccc3cc[nH]c32)c1,87.3%

# Test system: UO-31 renal
# Assay: as above
# Settings: 10 µM unless noted
row,SMILES,growth
1,COc1ccc(/C=C/c2nc(Nc3ccc(S(=O)(=O)Nc4cc(C)on4)cc3)c3ccccc3n2)cc1,50.3%
2,NS(=O)(=O)c1ccc(CCN2C(=O)c3cc(Cl)c(Cl)cc3C2=O)cc1,93%
3,C/C=C(\C)C(=O)NC1=CC[C@@]2(C)C(=CCC3C2CC[C@@]2(C)C3CC[C@@H]2C(C)N(C)C)C1=O (stereo partly specified),1.15% (active)
4,O=c1c2c(c(=O)n1O)c1c3ccc[nH]c3nc1c1nc3[nH]cccc3c12,91%
5,Cc1ccc(C(=O)/C(=C\c2ccc([N+](=O)[O-])cc2)S(=O)Cc2ccc(F)cc2)cc1 (stereo unspecified),-46.1% (active)
6,O=C(Nc1ncc(Cc2cc(Cl)ccc2Cl)s1)c1cccs1,62.5%
7,O=C(C[n+]1cccc2ccccc21)c1ccc(O)c(O)c1,50.6%
8,OCc1cnccc1NCCCCOc1ccc(Oc2ccccc2)cc1,49.8%
9,Oc1cccc(CCc2ccc(Oc3cc(CCc4cccc(O)c4)cc(O)c3O)cc2)c1,36.4%
10,CC/C(=C\c1ccc(OC)cc1)C(=O)c1ccc(OC)cc1,81.1%
11,CN1C(N2CCN(S(=O)(=O)c3ccccc3)CC2)=NS(=O)(=O)c2ccccc21,72.4%
12,O=C1Nc2ccc(F)cc2/C1=C\c1c(-c2ccccc2)nc2ccccn12,46.6%
13,O=C(Cn1c(C(=O)c2ccccc2)nc2ccccc21)c1ccc(F)cc1,80.6%
14,COc1ccc(C(=O)c2nc3ccccc3n2CC(=O)c2ccc(Cl)cc2)cc1,45.6%
15,CC(=O)[C@@H]1CC[C@]2(C(N)=O)CC[C@]3(C)[C@H](CC[C@@H]4[C@@]5(C)CCCNC(C)(C)[C@@H]5CC[C@]43C)[C@@H]12,76.5%
16,Oc1c(Cl)cc(Cl)c(Cl)c1CNCCNCc1c(O)c(Cl)cc(Cl)c1Cl,0.579% (active)
17,O=C1Nc2cc(Cl)ccc2/C1=C\c1c(-c2ccc(F)cc2)nc2ccccn12,28.7%
18,O=C(NO)c1ccc(-n2nc(-c3ccccc3)c3ccccc32)cc1,34.6%
19,O=C(CNCCN1CCOCC1)N1c2cccc3cccc(c23)N(C(=O)CNCCN2CCOCC2)C1c1cn(-c2ccccc2)nc1-c1cccc([N+](=O)[O-])c1,65.1%

row,SMILES,growth
1,O=C1c2cccc3c(-c4ccc5c(c4)ncn5C4CCCCC4)ccc(c23)C(=O)N1CCO,62.1%
2,CC(=O)Oc1ccc(/C=N/NC(N)=S)nc1,52.7%
3,NC(=S)N1N=C(c2ccccc2)CC1c1cn(-c2ccccc2)nc1-c1ccc(OCc2ccccc2)cc1 (stereo unspecified),84.7%
4,Cc1ccc(-c2nc3ccccn3c2/C=C2/C(=O)Nc3cc(Cl)ccc32)cc1,62.5%
5,Clc1ccc(-c2ccc(CNCC3CCNCC3)o2)c(-c2ccccc2)c1,-95.1% (active)
6,CC(=O)[C@H]1CCC/C=C/[C@@H]2C[C@H](O)C[C@H]2[C@H](O)/C=C/C(=O)O1,1.16% (active)
7,CCOC(=O)c1cc(C(=O)c2ccc(Br)cc2)n2ccc(/C=C/c3cc[n+](CC(=O)c4ccc(OC)cc4)cc3)cc12,77.6%
8,COc1ccc(/C=C/c2nc(Nc3ccc(S(=O)(=O)Nc4nc(C)cc(C)n4)cc3)c3ccccc3n2)cc1,51.8%
9,Cc1ccc(C(=O)/C(=C/c2ccc([N+](=O)[O-])cc2)SCc2ccc(Cl)cc2)cc1,48.2%
10,O=C1c2c(c3c4cccc(F)c4[nH]c3c3ccc4ccccc4c23)C(=O)N1O,30.4%
11,COc1ccc(C(=O)C2C(C#N)C(C#N)C3C=Cc4ccccc4N32)cc1 (stereo unspecified),42%
12,CCOC(=O)CC1CSC(N/N=C/c2ccc(-n3cccn3)cc2)=N1 (stereo unspecified),90.9%
13,CC(C)N1C(=O)/C(=C2\SC(=S)N(C(C)C)C2=O)SC1=S,78.6%
14,CC(C)(C)[Si](C)(C)OC1[C@@H](O[Si](C)(C)C(C)(C)C)[C@@H](CNC(=O)NC(=O)CCl)O[C@H]1n1cnc2c(NC(=O)Nc3ccccc3)ncnc21 (stereo partly specified),-75% (active)
15,COc1ccc(-c2nc3sccn3c2/C=C/C(=O)c2ccc3c(c2)OCO3)cc1,73.5%
16,O=C1c2ccccc2C(=O)c2c([N+](=O)[O-])ccc(Cl)c21,76.6%
17,COc1ccc(/C=C/c2nc(Nc3cccc(NC(C)=O)c3)c3ccccc3n2)cc1,68.3%
18,Cc1ccc(-n2nc3c(c(C#N)c2=O)CC(c2ccccc2[N+](=O)[O-])C([N+](=O)[O-])=C3O)cc1 (stereo unspecified),61.8%
19,COc1cc(OC)cc(C(=O)C[n+]2cccc3cc[nH]c32)c1,71.2%
